Screening results as filed in PubChem BioAssay.
ANO1 block = mouse TMEM16A channel inhibition, primary screen. Q8BHY3. HEK293 TMEM16A/YFP iodide influx fluorescence, ionomycin. normalized B-score (activity score, 25-100; higher = stronger inhibition) at 10 µM. 1.2% of 310,000 active. AID 588511;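 active means ratio plate-corrected score three or more library SD toward inhibition, starting fluorescence score within five deviations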;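 further: score derived from kinetic fluorescence span divided by baseline fluorescence per well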
Target sequence (Q8BHY3 whole entry, looked up): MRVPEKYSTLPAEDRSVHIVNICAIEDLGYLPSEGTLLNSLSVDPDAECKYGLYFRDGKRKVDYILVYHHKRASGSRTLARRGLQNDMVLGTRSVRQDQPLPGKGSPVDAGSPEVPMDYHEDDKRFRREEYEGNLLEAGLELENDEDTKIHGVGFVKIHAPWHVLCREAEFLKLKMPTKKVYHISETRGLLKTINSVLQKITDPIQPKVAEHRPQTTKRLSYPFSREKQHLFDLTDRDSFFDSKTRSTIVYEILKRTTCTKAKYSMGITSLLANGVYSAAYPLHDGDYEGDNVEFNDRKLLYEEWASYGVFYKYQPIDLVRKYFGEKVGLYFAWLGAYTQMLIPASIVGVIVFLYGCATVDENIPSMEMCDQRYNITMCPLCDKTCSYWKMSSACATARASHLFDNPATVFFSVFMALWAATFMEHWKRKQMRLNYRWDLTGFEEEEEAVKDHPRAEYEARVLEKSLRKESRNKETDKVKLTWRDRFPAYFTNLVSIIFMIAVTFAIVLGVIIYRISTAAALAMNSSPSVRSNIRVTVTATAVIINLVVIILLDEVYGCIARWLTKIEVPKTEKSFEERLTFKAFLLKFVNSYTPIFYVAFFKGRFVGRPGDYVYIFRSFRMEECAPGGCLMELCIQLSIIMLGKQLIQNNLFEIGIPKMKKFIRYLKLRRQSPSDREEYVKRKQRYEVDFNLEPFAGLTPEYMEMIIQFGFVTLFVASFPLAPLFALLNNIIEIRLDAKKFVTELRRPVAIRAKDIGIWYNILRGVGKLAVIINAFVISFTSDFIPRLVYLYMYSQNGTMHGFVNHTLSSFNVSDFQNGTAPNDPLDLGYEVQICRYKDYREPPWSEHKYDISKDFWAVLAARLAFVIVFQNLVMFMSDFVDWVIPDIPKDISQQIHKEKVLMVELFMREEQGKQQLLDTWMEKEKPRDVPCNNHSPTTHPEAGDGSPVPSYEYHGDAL
TMEM16A act = mouse TMEM16A channel activation, primary screen; 0.3% of 340,000 active; AID 623877; HEK293 TMEM16A/YFP-H148Q/I152L, iodide quench fluorescence; hits give low values; Q8BHY3; B-score at 10 µM;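 active means fluorescence-ratio B-score plate-corrected deviation score at least 3 library SD below zero, with starting fluorescence score within 5 deviations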;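 further: channel opened by trigger with iodide after compound preincubation; score built on the fluorescence ratio of max minus min over baseline; more negative score means more quench and so TMEM16A activation or potentiation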
CHT block = inhibitors of human choline transporter CHT; B-score at 10 µM; CHT-expressing cells, membrane potential dye, choline response; hits give low values; 0.86% of 310,000 active; Q9GZV3;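 active means B-score over 3 SD under the library average, and starting fluorescence ratio not unusually high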;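 further: choline stimulus applied at its EC90 after an EC20 pre-addition; B-score computed on integrated fluorescence ratio after choline addition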
CHT PAM = human CHT allosteric activation; CHT-expressing cells, membrane potential dye, choline EC20; hits give high values; LV-AA mutant CHT in HEK293 cells; B-score at 10 µM; 0.49% of 310,000 active; AID 488977;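 active means initial fluorescence not abnormally high and integrated response B-score, plate-corrected, over 3 SD above library mean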
CHT act confirm = confirmation of human choline transporter (CHT) activators | AID 504833 | activation, % at 10 µM | 91% of 2,500 active | shares compounds with CHT PAM | CHT-expressing cells, membrane potential dye fluorescence (FDSS); % of choline EC20–EC90 response window; HEK293 expressing CHT LV-AA mutant; choline added at its EC20;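 active means primary screen active, with duplicate mean activation above negative control mean plus 3 SD, cut at about 11% in these data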
HEK293 MP dye = counter-screen for CHT activators: effect in parental HEK293 cells; shares compounds with CHT PAM; membrane potential dye fluorescence (FDSS); measured after EC20 choline addition; ratio readout change at 10 µM, hits read low; 62% of 2,500 active; AID 623908;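 active means duplicate-averaged ratio beyond 3 SD from buffer wells, up or down, though filed actives are nearly all decreases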
* = called active by the depositor. Shown are actives, neighbours in structure and some others; about 2.4% of the full set was active somewhere.

Results for CN(CC(=O)Nc1ccccc1Br)C(=O)CN(C)C1CCCCC1 ?
TMEM16A act: inactive

Results for Cc1nnc(Nc2ccc3c(c2)ncn3C)c2ccccc12 ?
ANO1 block: inactive; TMEM16A act: inactive; CHT block: inactive; CHT PAM: inactive; CHT act confirm: 33*; HEK293 MP dye: -47*

How did CCC(C(=O)NCCN1CCOCC1)n1nc(C)n2c(cc3sccc32)c1=O (stereo unspecified) do in these assays?
ANO1 block: inactive; TMEM16A act: inactive; CHT block: inactive; CHT PAM: inactive

Results for CCOc1ccc(NS(=O)(=O)c2cc(OC)ccc2OC)cc1 ?
ANO1 block: inactive; TMEM16A act: inactive; CHT block: inactive; CHT PAM: inactive

How did CN(C)S(=O)(=O)N1CCN(CC(=O)Nc2ccc(Br)cc2)CC1 do in these assays?
ANO1 block: inactive; TMEM16A act: inactive; CHT block: inactive; CHT PAM: inactive

How did CCc1cccc(C)c1NC(=S)NCC(c1cccnc1)N(C)C (stereo unspecified) do in these assays?
ANO1 block: inactive; TMEM16A act: inactive; CHT block: inactive; CHT PAM: inactive

Results for CC(C)(C)OC(=O)N1CCC(CC2CC(c3ccccc3)=NO2)(C(=O)O)CC1 (stereo unspecified) ?
ANO1 block: inactive; TMEM16A act: inactive; CHT block: inactive; CHT PAM: inactive

Results for CO/N=C/C(c1ncc(C(F)(F)F)cc1Cl)S(=O)(=O)c1ccccc1 (stereo unspecified) ?
ANO1 block: inactive; TMEM16A act: inactive; CHT block: inactive; CHT PAM: inactive

Results for CCC1(C)Cc2c(sc3nnn(CC(=O)Nc4ccccc4C)c(=O)c23)CO1 (stereo unspecified) ?
ANO1 block: inactive; TMEM16A act: inactive; CHT block: inactive; CHT PAM: inactive

How did CCc1cc(=O)oc2cc(C)cc(OC(C)C(=O)NC3CCN(Cc4ccccc4)CC3)c12 (stereo unspecified) do in these assays?
ANO1 block: inactive; TMEM16A act: inactive; CHT block: inactive; CHT PAM: inactive; CHT act confirm: 54*; HEK293 MP dye: -45*

How did Cc1ccc(O)c(Nc2nc(-c3ccccc3)nc3ccccc23)c1 do in these assays?
ANO1 block: inactive; TMEM16A act: inactive; CHT block: inactive; CHT PAM: inactive

Results for CC(C)(CCc1ccccn1)C(=O)CCCc1ccccn1 ?
TMEM16A act: inactive

What do the screens show for `CCOC(=O)c1cnc2ccc(C)cc2c1N(C)Cc1ccccc1`?
ANO1 block: inactive; TMEM16A act: inactive; CHT block: inactive; CHT PAM: inactive; CHT act confirm: 28*; HEK293 MP dye: inactive

How did CC(C)(C)OC(=O)[C@H]1[C@H](c2ccc([N+](=O)[O-])cc2)C2(C(=O)c3ccccc3C2=O)C2c3ccccc3C=NN21 (stereo partly specified) do in these assays?
ANO1 block: inactive; TMEM16A act: inactive; CHT block: inactive; CHT PAM: inactive; CHT act confirm: 37*; HEK293 MP dye: inactive

Results for O=[N+]([O-])c1cccc(N(CC(O)CN2CCCCC2)S(=O)(=O)c2ccccc2)c1 (stereo unspecified) ?
ANO1 block: inactive; TMEM16A act: inactive; CHT block: inactive; CHT PAM: inactive

Results for COc1ccc(OC)c2c(C)cc(N3CCCN(C)CC3)nc12 ?
ANO1 block: inactive; TMEM16A act: inactive; CHT block: inactive; CHT PAM: 8*; CHT act confirm: 46*; HEK293 MP dye: -74*

Results for Cc1cc(OCC(=O)NCCCn2ccnc2)c2c(C)c(C)c(=O)oc2c1 ?
ANO1 block: inactive; TMEM16A act: inactive; CHT block: inactive; CHT PAM: inactive; CHT act confirm: 41*; HEK293 MP dye: -64*

How did C[C@H]1CCC(=O)N([C@H](COc2ccccc2)Cc2ccccc2)CC1 do in these assays?
ANO1 block: inactive; TMEM16A act: inactive; CHT block: inactive; CHT PAM: 6.3*; CHT act confirm: 40*; HEK293 MP dye: inactive

Results for COc1cc(Nc2ccc(S(=O)(=O)N3CCN(C)CC3)cc2[N+](=O)[O-])cc(OC)c1 ?
ANO1 block: inactive; TMEM16A act: inactive; CHT block: inactive; CHT PAM: inactive; CHT act confirm: 9; HEK293 MP dye: -21*

How did Cc1ccc2c(c1)C(c1ccccc1)N(C(=O)c1ccccc1[N+](=O)[O-])CC(=O)N2 (stereo unspecified) do in these assays?
ANO1 block: inactive; TMEM16A act: inactive; CHT block: inactive; CHT PAM: inactive

Results for Cc1cc(NCCCN2CCOCC2)n2nc(C)c(-c3ccc(F)cc3)c2n1 ?
ANO1 block: inactive; TMEM16A act: inactive; CHT block: inactive; CHT PAM: inactive; CHT act confirm: 52*; HEK293 MP dye: -65*

Results for O=C1CCN(CCc2ccccc2)CCN1CCO ?
ANO1 block: inactive; TMEM16A act: inactive; CHT block: inactive; CHT PAM: inactive

What do the screens show for `O=C(COC(=O)c1ccc(O)cc1)NC(c1ccccc1)c1ccccc1`?
TMEM16A act: inactive

What do the screens show for `NC(=O)Nc1ccc(C(=O)OCC(=O)Nc2cccc(S(=O)(=O)NC3=NCCCCC3)c2)cc1`?
ANO1 block: inactive; TMEM16A act: inactive; CHT block: inactive; CHT PAM: inactive

Results for Cc1cc(C)c(C#N)c(SCc2cn3c(C)cccc3n2)n1 ?
ANO1 block: inactive; TMEM16A act: inactive; CHT block: inactive; CHT PAM: inactive; CHT act confirm: 56*; HEK293 MP dye: -42*

Results for N=c1c2c3c(sc2nc2n1CCC2)CCCC3 ?
ANO1 block: inactive; TMEM16A act: inactive; CHT block: inactive; CHT PAM: inactive; CHT act confirm: 48*; HEK293 MP dye: -40*

What do the screens show for `Cc1nnc(C)n1/N=C/c1cc2ccccc2nc1Cl`?
ANO1 block: inactive; TMEM16A act: inactive; CHT block: inactive; CHT PAM: 8.6*; CHT act confirm: 51*; HEK293 MP dye: -55*

Results for CCC1CCCCN1CCNS(=O)(=O)c1ccc2c(c1)oc(=O)n2C (stereo unspecified) ?
ANO1 block: inactive; TMEM16A act: inactive; CHT block: inactive; CHT PAM: inactive; CHT act confirm: 35*; HEK293 MP dye: -25*

Results for CN(C)S(=O)(=O)c1ccc(C(=O)Nc2ccc(S(=O)(=O)NC3=NCCCCC3)cc2)cc1 ?
ANO1 block: inactive; TMEM16A act: inactive; CHT block: inactive; CHT PAM: inactive
